Experimental data published in PubChem BioAssay.
Calls of active or inactive are those of the source.

How the values were obtained:
[1] = test system: PRMT1 (protein arginine N-methyltransferase 1); assay: small molecules binding arginine methyltransferase PRMT1 – biochemical, small-molecule microarray, 635 nm fluorescence, primary screen (AID 1088); conditions: higher = more signal;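 note: binding of Prmt1 protein to compounds spotted on small-molecule microarray slides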
[2] = growth effects on S. cerevisiae YJM789 – YJM789 clinical isolate, OD600, 24 h, basal, primary screen (AID 1089); conditions: higher = more signal, called active from +8 up or from −8 down;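 note: growth of clinical yeast isolate S. cerevisiae YJM 789 seeded 1000 cells per well; test concentration not given here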
[3] = S. pombe growth modifiers, basal conditions – strain 972, OD600, 24 h, no modulator, primary screen (AID 1090);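 note: basal condition with compound alone and no growth modifier present; test concentration not given here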; conditions: S. pombe 972 growth, higher = more signal, called active from +8 up or from −8 down
[4] = budding yeast growth modifiers under rapamycin – strain BY4716, OD600, 96 h, primary screen (AID 1091); note: test concentration not given here; conditions: S. cerevisiae BY4716 + rapamycin, higher = more signal, called active from +8 up or from −8 down
[5] = target: Torsin-1A-interacting protein 2 (Homo sapiens) (UniProt Q8NFQ8); assay: small molecules binding lysate-expressed LULL1 – cell lysate, human LULL1 lysate, 635/667 nm fluorescence, primary screen (AID 1092); conditions: small-molecule microarray, hLULL1 lysate binding, 635 nm fluorescence; higher = more signal;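 note: probe is lysate of COS7 cells overexpressing human LULL1; score merges per-feature 667 nm fluorescence with signal-to-noise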
Sequence of Torsin-1A-interacting protein 2 (Homo sapiens) (Q8NFQ8 whole entry, looked up): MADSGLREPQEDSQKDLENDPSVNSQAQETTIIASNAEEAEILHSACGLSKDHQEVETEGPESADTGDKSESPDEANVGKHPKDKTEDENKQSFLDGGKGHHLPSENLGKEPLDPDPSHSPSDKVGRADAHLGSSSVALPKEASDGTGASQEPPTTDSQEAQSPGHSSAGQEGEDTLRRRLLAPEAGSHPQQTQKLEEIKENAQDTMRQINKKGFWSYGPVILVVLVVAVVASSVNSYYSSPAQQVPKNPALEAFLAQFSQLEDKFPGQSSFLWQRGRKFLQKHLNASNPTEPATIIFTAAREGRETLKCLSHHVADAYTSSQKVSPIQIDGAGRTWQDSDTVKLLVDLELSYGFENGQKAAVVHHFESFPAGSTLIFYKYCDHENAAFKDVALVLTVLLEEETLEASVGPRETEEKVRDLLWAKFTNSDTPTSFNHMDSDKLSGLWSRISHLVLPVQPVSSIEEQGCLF

[6] = optical density change of DRC41 E. coli – strain DRC41, OD650, 24 h, E. coli filamentation project, primary screen (AID 1093);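 note: MC1000 strain lacking acrAB efflux and sulA so SOS filamentation is blocked; test concentration not given here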; conditions: E. coli DRC41 growth, higher = more signal, called active from +8 up or from −8 down
[7] = probe aLefty2 binding to arrayed compounds – biochemical, biotinylated probe, 635/667 nm fluorescence, primary screen (AID 1094); conditions: small-molecule microarray, higher = more signal;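 note: score merges spot fluorescence near 667 nm with spot signal-to-noise ratio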
[8] = test system: Noggin (protein binding on small-molecule microarray); assay: small molecules binding Noggin protein – biochemical, 635/667 nm fluorescence, primary screen (AID 1095); conditions: 635 nm fluorescence, higher = more signal;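 note: score merges 667 nm feature fluorescence with signal to noise over triplicate slides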
[9] = target: Neurogenic locus notch homolog protein 3 (Homo sapiens) (UniProt Q9UM47); assay: small molecules binding NOTCH3 protein – biochemical, 635/667 nm fluorescence, primary screen (AID 1096); conditions: small-molecule microarray, 635 nm fluorescence, higher = more signal
Sequence of Neurogenic locus notch homolog protein 3 (Homo sapiens) (Q9UM47 whole entry, looked up): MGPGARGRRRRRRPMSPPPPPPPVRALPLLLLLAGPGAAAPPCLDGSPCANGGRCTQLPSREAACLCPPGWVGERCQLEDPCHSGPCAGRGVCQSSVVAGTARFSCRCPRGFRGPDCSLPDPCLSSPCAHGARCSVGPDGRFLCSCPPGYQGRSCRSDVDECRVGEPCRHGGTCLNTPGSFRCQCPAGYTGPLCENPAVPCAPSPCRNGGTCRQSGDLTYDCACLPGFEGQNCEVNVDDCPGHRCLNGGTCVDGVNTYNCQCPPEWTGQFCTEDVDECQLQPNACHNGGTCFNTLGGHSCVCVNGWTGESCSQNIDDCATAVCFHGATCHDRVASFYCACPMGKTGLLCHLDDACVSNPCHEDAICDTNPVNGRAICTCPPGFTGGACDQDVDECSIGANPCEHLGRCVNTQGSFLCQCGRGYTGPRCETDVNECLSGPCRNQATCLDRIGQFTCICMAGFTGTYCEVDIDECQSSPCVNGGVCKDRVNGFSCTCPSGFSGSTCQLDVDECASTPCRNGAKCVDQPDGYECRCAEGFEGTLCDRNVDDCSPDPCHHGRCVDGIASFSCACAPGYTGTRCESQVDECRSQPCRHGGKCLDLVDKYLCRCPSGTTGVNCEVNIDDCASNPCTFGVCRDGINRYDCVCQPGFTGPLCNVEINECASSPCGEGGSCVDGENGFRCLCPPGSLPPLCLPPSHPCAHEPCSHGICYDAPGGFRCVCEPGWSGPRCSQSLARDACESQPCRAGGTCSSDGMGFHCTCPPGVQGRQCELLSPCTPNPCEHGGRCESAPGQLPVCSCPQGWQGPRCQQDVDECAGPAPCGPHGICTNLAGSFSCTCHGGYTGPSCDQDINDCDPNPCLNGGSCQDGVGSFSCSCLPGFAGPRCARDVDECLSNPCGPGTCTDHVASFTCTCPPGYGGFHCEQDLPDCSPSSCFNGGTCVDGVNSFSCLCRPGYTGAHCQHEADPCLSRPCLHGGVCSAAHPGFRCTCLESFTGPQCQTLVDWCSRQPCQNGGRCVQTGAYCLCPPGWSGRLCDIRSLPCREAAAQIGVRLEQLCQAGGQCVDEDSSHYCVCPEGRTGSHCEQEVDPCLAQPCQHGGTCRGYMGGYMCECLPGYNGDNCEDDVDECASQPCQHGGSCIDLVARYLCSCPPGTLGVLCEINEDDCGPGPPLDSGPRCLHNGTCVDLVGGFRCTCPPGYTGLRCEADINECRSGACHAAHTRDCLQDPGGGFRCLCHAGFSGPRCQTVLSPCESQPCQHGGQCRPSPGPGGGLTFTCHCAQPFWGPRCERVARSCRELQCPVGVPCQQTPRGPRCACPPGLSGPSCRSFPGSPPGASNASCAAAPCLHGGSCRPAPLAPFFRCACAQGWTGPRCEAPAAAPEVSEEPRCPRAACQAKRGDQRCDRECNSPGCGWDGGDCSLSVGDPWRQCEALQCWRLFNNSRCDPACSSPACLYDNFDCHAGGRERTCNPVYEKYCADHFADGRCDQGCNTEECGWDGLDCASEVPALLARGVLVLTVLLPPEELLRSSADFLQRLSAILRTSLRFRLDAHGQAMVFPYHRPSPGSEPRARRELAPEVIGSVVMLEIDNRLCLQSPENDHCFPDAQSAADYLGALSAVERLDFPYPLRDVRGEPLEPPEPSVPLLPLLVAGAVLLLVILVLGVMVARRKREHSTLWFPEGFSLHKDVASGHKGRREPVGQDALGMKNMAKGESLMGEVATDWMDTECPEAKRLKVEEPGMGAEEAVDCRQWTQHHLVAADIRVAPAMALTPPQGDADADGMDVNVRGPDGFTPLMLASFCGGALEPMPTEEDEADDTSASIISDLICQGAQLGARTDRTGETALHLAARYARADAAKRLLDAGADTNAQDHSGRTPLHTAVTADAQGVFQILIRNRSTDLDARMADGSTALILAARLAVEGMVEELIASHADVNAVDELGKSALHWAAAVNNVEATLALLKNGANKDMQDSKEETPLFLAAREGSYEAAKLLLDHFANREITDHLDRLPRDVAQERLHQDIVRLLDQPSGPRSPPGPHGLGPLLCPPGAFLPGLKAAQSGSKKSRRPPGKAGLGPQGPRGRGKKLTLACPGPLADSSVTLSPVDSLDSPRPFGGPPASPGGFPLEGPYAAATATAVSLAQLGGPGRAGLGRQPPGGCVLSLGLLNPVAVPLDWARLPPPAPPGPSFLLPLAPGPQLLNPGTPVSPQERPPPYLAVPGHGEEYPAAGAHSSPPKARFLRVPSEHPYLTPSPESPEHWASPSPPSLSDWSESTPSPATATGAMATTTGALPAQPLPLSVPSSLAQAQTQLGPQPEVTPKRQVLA

[10] = probe aEGFR binding to arrayed compounds – biochemical, biotinylated probe, 635/667 nm fluorescence, primary screen (AID 1097); conditions: small-molecule microarray, higher = more signal;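 note: probe is a biotinylated anti-EGFR antibody binding compounds printed on slides; score combines fluorescence near 667 nm and signal to noise of each spot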
[11] = test system: Plasmodium falciparum Sir2 (PF13_0152, Sir2A); assay: Plasmodium falciparum Sir2A binding compounds – biochemical, small-molecule microarray, 635 nm fluorescence, primary screen (AID 1098); conditions: fluorescence 635 nm, higher = more signal;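 note: score merges spot fluorescence intensity with its signal-to-noise ratio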
[12] = probe aDKK1 binding to arrayed compounds – biochemical, biotinylated probe, 635/667 nm fluorescence, primary screen (AID 1099); conditions: small-molecule microarray, higher = more signal;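 note: score merges 667nm spot fluorescence with signal to noise across triplicate slides; reference of the scale not given here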
[13] = probe aCHRDL2 binding to arrayed compounds – biochemical, biotinylated probe, 635/667 nm fluorescence, primary screen (AID 1100); conditions: small-molecule microarray, higher = more signal
[14] = change in splice reporter luminescence, either direction, cell-based, HEK293, spliceosome inhibition project, primary screen (AID 1101); conditions: HEK293 splicing luciferase reporter, 24 h, higher = more signal, called active from +8 up or from −8 down;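 note: HEK293 cells carrying a splicing-competent luciferase reporter gene; test concentration not given here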
[15] = target: Fibroblast growth factor 10 (Homo sapiens) (UniProt O15520); assay: compounds binding fibroblast growth factor 10 – biochemical, small-molecule microarray, 635 nm fluorescence, primary screen (AID 1102); conditions: FGF10 binding, fluorescence 635 nm, higher = more signal
Sequence of Fibroblast growth factor 10 (Homo sapiens) (O15520 whole entry, looked up): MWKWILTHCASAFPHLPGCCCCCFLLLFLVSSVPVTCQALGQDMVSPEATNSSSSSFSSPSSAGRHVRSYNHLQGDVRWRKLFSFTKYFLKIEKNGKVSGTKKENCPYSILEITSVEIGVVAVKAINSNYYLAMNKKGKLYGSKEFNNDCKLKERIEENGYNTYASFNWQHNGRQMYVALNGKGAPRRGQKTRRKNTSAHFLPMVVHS

[16] = test system: glycogen synthase kinase-3 (GSK3A per assay name; protocol says GSK3B); assay: compounds binding glycogen synthase kinase-3 – biochemical, small-molecule microarray, 635 nm fluorescence, GSK3A, primary screen (AID 1103); conditions: fluorescence 635 nm, higher = more signal; note: the record names both GSK3A and GSK3B
[17] = target: Epidermal growth factor receptor (Homo sapiens) (UniProt P00533); assay: compounds binding epidermal growth factor receptor – biochemical, small-molecule microarray, 635 nm fluorescence, primary screen (AID 1104); conditions: EGFR binding, higher = more signal;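 note: score merges 667 nm emission intensity with spot signal to noise over triplicate slides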
Sequence of Epidermal growth factor receptor (Homo sapiens) (P00533 whole entry, looked up): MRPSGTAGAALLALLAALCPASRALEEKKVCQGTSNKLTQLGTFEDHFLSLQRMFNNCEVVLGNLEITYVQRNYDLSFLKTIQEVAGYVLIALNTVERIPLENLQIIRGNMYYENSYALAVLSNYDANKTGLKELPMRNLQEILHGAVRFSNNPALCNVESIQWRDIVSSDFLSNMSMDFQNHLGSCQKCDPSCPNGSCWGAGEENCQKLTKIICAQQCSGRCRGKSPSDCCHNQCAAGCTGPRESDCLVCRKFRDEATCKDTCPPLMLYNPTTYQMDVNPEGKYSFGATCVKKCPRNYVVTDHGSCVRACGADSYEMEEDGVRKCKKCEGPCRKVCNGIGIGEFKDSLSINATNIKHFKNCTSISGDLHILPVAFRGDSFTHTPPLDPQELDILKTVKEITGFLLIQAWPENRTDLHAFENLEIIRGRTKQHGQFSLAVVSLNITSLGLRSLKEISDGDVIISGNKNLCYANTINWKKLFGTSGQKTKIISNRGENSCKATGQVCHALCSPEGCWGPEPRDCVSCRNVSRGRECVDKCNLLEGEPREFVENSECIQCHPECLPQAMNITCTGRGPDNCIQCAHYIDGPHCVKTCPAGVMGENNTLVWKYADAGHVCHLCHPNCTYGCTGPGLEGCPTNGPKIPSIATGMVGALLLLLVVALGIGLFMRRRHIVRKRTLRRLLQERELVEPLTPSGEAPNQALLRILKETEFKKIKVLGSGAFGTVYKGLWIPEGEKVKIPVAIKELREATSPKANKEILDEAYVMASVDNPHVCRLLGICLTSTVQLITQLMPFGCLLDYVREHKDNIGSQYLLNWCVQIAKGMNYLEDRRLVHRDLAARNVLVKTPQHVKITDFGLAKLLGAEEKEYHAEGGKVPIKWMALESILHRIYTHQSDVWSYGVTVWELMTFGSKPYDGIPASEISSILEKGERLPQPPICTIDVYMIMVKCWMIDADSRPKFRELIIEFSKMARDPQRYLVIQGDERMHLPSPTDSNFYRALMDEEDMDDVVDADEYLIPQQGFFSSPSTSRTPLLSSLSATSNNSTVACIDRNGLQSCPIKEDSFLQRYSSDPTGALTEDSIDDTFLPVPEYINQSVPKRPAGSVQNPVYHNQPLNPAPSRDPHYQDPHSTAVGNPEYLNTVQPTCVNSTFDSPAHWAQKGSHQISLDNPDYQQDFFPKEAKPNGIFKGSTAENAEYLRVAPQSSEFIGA

[18] = target: Follistatin-related protein 3 (Homo sapiens) (UniProt O95633); assay: compounds binding follistatin-related protein 3 – biochemical, small-molecule microarray, 635 nm fluorescence, primary screen (AID 1105); conditions: FSTL3 binding, higher = more signal;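 note: score merges emission near 667 nm and signal to noise per printed spot across three slides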
Sequence of Follistatin-related protein 3 (Homo sapiens) (O95633 whole entry, looked up): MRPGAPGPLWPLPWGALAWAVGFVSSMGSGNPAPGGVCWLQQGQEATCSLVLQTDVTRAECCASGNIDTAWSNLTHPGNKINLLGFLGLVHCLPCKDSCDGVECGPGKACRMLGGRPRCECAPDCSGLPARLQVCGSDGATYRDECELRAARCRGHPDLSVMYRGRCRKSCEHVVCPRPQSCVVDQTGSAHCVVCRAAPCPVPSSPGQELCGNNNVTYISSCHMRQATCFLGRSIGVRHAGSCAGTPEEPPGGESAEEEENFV

[19] = target: Dickkopf-related protein 1 (Homo sapiens) (UniProt O94907); assay: small molecules binding DKK1 protein – biochemical, small-molecule microarray, 635 nm fluorescence scan, primary screen (AID 1106); conditions: higher = more signal;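 note: score merges emission near 667 nm with signal to noise over three replicate slides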
Sequence of Dickkopf-related protein 1 (Homo sapiens) (O94907 whole entry, looked up): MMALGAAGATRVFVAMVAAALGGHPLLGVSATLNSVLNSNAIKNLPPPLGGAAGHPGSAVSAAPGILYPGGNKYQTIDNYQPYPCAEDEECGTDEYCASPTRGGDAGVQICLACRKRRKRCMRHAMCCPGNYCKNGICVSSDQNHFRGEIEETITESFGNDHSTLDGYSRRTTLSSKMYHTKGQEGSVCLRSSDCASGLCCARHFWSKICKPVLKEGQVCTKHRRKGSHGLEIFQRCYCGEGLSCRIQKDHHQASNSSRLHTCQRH

[20] = test system: Inhibin beta A chain (activin A); assay: small molecules binding activin A – biochemical, small-molecule microarray, 635 nm fluorescence scan, primary screen (AID 1107); conditions: INHBA, higher = more signal;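 note: mouse activin A protein probed at 4.33 µg/mL on printed slides; score merges bound-protein fluorescence near 667 nm with spot signal-to-noise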

Row | Structure (SMILES) | composite z-score [1] | z-score [2] | z-score [3] | z-score [4] | composite z-score [5] | z-score [6] | composite z-score [7] | composite z-score [8] | composite z-score [9] | composite z-score [10] | composite z-score [11] | composite z-score [12] | composite z-score [13] | z-score [14] | composite z-score [15] | composite z-score [16] | composite z-score [17] | composite z-score [18] | composite z-score [19] | composite z-score [20]
1 | CC(=O)OC[C@H]1O[C@@H](ON=C(C)C)[C@H](OC(C)=O)[C@@H](OC(C)=O)[C@@H]1OC(C)=O | -0.312 | 0.559 (inactive) | -0.159 (inactive) | 0.196 (inactive) | -1.31 | -0.109 (inactive) | 0.089 | 0.0419 | -1.53 | -0.0393 | -0.745 | -0.191 | 0.46 | 0.851 (inactive) | -0.527 | -1.28 | -0.246 | -1.57 | -1.38 | -2.17
2 | CC(=O)OC[C@H]1O[C@@H](ON=C(C)CCN2CCCCc3nc(C)c(C)cc32)[C@H](OC(C)=O)[C@@H](OC(C)=O)[C@@H]1OC(C)=O | 1.53 | -0.61 (inactive) | -0.149 (inactive) | -0.175 (inactive) | 1.07 | -0.871 (inactive) | -0.0179 | 0.708 | 0.927 | 0.145 | 0.834 | -0.208 | -0.664 | -1.29 (inactive) | 1.23 | 1.19 | 1.11 | 1.28 | 1.39 | 0.328
3 | C[C@@H](c1ccccc1)N1C(=O)[C@H]2[C@H]3[C@H](O)[C@H](O)CC(=NOCc4ccccc4)[C@@H]3CC[C@H]2C1=O | -0.246 | 0.855 (inactive) | -0.293 (inactive) | 0.512 (inactive) | 0.379 | -0.125 (inactive) | 0.408 | -0.29 | -0.551 | -0.203 | -0.139 | 1.19 | 1.31 | 0.36 (inactive) | -0.222 | -0.187 | -0.169 | -0.909 | -1 | 0.549
4 | O=C(NN=C1C[C@@H](O)[C@@H](O)[C@@H]2[C@@H]3C(=O)N(Cc4ccccc4)C(=O)[C@@H]3CC[C@H]12)OCc1ccccc1 | -0.38 | -0.79 (inactive) | -0.815 (inactive) | -1.27 (inactive) | -0.845 | 0.399 (inactive) | -0.269 | 0.382 | 0.577 | -0.0796 | -0.944 | -0.427 | -0.47 | -0.865 (inactive) | 0.773 | 0.256 | 0.39 | 0.315 | 0.698 | -0.0371
5 | CCOC(=O)[C@H](CC(C)C)NC(=O)CCC1CC(OC(=O)NCc2ccc3c(c2)OCO3)CC2(CCCC(COC(=O)NCCc3ccc(Cl)cc3)O2)O1 (stereo not given in full) | 1.3 | -1.06 (inactive) | -0.571 (inactive) | -1.81 (inactive) | 1.39 | 0.544 (inactive) | -0.0615 | 0.553 | 0.951 | 0.065 | 0.193 | -0.0218 | -0.514 | 0.0274 (inactive) | 0.525 | 0.293 | 0.199 | 0.829 | 0.96 | 0.101
6 | CCCNC(=O)OC[C@H]1O[C@H](CCON=C2c3cc(OC)ccc3O[C@H](c3cccc(OC)c3)[C@H]2O)C=C[C@@H]1Oc1ccc(OC)cc1 | 0.799 | -0.409 (inactive) | 0.464 (inactive) | 0.479 (inactive) | 0.972 | 0.8 (inactive) | 0.451 | 0.716 | 0.468 | 0.0897 | 0.204 | 0.0079 | -0.0136 | -0.553 (inactive) | 0.744 | 0.21 | 0.474 | 0.54 | 0.273 | -0.479
7 | CCCNC(=O)OC[C@H]1O[C@H](CCON=C[C@@H](NS(=O)(=O)c2ccc(C)cc2)[C@H](C)C=CCC(=O)OC)C=C[C@@H]1Oc1ccc(OC)cc1 | 0.409 | -1.21 (inactive) | 0.331 (inactive) | -0.148 (inactive) | -0.0006 | -0.0353 (inactive) | -0.181 | 0.0599 | -0.0703 | -0.0443 | -0.289 | -0.0175 | 0.0838 | -0.362 (inactive) | -0.0511 | -0.54 | -0.147 | -0.293 | -0.0968 | 0.32
8 | C[C@@H]1CC[C@@H](C(=O)O)N[C@H]1c1cccc(N2CCOCC2)c1 | -0.618 | 0.395 (inactive) | -0.623 (inactive) | -0.591 (inactive) | 0.879 | 1.64 (inactive) | -0.106 | 0.377 | 0.597 | -0.106 | 0.168 | -0.191 | -0.449 | -1.02 (inactive) | 0.631 | 0.74 | 0.797 | 0.409 | 0.109 | 0.0223
9 | CC(C)[C@@H](OCc1ccccc1)[C@H](C)C=NOC[C@@H](O)[C@H]1O[C@@H]2OC(C)(C)O[C@@H]2[C@H]1O | 0.763 | 0.87 (inactive) | 1.05 (inactive) | 0.821 (inactive) | 0.758 | 0.517 (inactive) | -0.132 | 1.07 | 0.676 | -0.0828 | 0.635 | -0.0784 | -0.609 | -0.262 (inactive) | 0.355 | 0.151 | 0.677 | 0.628 | 0.254 | -0.519
10 | COC(=O)CC=C[C@@H](C)[C@@H](C=NOC[C@@H](C)[C@H](OCc1ccccc1)C(C)C)OC | 0.823 | 0.0783 (inactive) | -0.466 (inactive) | 1.13 (inactive) | 0.227 | -0.0725 (inactive) | -0.215 | 0.293 | 0.232 | -0.126 | 0.161 | -0.325 | -0.208 | -0.201 (inactive) | 0.286 | 0.103 | 0.146 | 0.102 | 0.426 | -0.283
